This excerpt belongs to a sample that is enriched for hits.
SF-1 inh – blocks the human nuclear receptor SF-1; CHO-K1 Gal4-SF-1 LBD luciferase reporter; inhibition, % at 10 µM; 0.55% of 65,000 active; AID 525;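 active means inhibition above the mean inhibition of all tested compounds plus 3 SD, cut at about 48% in these data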;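 further: 0% = SF-1 transfected cells with DMSO and 100% = mock-transfected cells lacking SF-1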
Target sequence (Q13285 whole entry, looked up, the tested form may be a part): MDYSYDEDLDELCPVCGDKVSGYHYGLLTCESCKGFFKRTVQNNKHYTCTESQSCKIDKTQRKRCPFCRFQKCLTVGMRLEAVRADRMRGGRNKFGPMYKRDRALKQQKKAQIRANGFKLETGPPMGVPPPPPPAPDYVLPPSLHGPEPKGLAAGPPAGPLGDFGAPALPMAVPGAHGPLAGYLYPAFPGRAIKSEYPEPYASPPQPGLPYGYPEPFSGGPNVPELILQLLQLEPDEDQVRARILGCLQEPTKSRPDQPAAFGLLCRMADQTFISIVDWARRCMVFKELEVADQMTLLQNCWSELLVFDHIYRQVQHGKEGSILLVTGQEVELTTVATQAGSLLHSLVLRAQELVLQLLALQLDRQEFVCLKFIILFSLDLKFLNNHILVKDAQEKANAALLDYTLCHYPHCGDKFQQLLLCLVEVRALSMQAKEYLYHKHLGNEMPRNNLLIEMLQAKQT
Numbers without * were called inactive.

SMILES	SF-1 inh
Cc1csc(SCCN2C(=O)c3ccccc3C2=O)n1	-64.8
CSc1nc(-c2ccccc2)nc2[nH]ccc(=O)c12	-11.5
CCC1(CC)C(=O)N=C2c3ccccc3C(=O)N21	7.2
O=C(Cc1ccc(Cl)cc1)Nc1ccc(-c2nnc(-c3ccco3)o2)cc1	52.8*
COCCCNc1oc(-c2ccccc2F)nc1C#N	-57.4
COCCN(C(=O)Nc1ccccc1)c1ccccc1C	-4.6
COc1ccc(OC)c(N(CC(=O)N2CCN(c3cc(Cl)ccc3C)CC2)S(C)(=O)=O)c1	12.0
CN(CC(=O)N1CCN(c2ccccc2)CC1)S(=O)(=O)c1cnc[nH]1	6.4
O=C(Nc1nccs1)c1ccc(COc2ccccc2Br)o1	-60.2
OC1CCCCC1Sc1nc2ccccc2s1 (stereo not given)	-59.0
O=C(/C=C/Nc1ccc(F)c(Cl)c1)c1ccco1	-55.3
Cc1ccc2cc(C(c3nnnn3Cc3ccccc3)N3CCN(c4ccccc4)CC3)c(=O)[nH]c2c1 (stereo not given)	-5.4
O=S(=O)(Nc1cccc(C(F)(F)F)c1)c1cccnc1	5.1
c1ccc(OCCSc2nnnn2-c2ccccc2)cc1	-63.3
CCC1CCc2c(sc(NC(=O)c3ccoc3C)c2C(N)=O)C1 (stereo not given)	-33.3
c1csc(CCNc2ncnc3sc4c(c23)CCC4)c1	75.9*
Cc1cccc(NC(=O)Nc2ccc(C#N)cc2)n1	71.1*
Cn1c(-c2ccc(F)cc2)cnc1SCC(=O)Nc1ccccc1N1CCOCC1	-69.6
COc1ccc(-c2cc3nc4n(c(=O)c3s2)CCC4)cc1	78.2*
COc1ccc(S(=O)(=O)N(C)CC(=O)NC2CC2)cc1	-12.1
Cc1ccc(-c2cnc(NC(=O)CCC(=O)N3CCCCC3)n2C)cc1	65.1*
Cc1ccc(N2C(=O)Nc3ccc(Br)cc3C2(O)C(=O)NCCCN(C)C)cc1C (stereo not given)	7.6
c1ccc(-c2cccc(-c3ccccn3)n2)nc1	87.1*
CCN(CC)c1ccc(NC(=O)c2ccccc2F)cc1	-73.8
Cn1c(-c2ccc3ccccc3n2)nc2cnccc21	-64.6
SMILES	SF-1 inh
O=C(CCCc1cccs1)Nc1nc2c(s1)CCCC2	-73.2
Cn1c(CSc2nc3ccccc3s2)nc2ccccc21	-70.7
Cn1cc(/C=N/n2cnc3scc(-c4ccc(Cl)cc4)c3c2=O)c2ccccc21	80.8*
Cc1cc(=O)[nH]c(N2CCN(Cc3ccccc3)CC2)n1	-5.1
C/C(NCc1cccnc1)=C(\C#N)C(=O)NCc1ccccc1	5.2
CCN(CC)S(=O)(=O)c1ccc2oc(C(=O)NCC3COc4ccccc4O3)c(C)c2c1 (stereo not given)	6.4
c1csc(-c2ccc3ccccc3n2)c1	-78.9
CCNC(=O)NC(=O)COC(=O)c1ccccc1SCC(=O)NC(=O)NCC	-69.1
O=S(=O)(Nc1cccnc1)c1ccc2c(c1)OCCO2	2.8
C=CCNc1ncnc2c1cnn2-c1ccc(Cl)cc1	-49.8
Fc1ccc(Cn2nnnc2CN2CCc3ccccc3C2)cc1	18.7
Cc1cc(-c2ccco2)n(CC(=O)NCc2ccco2)n1	-12.1
COc1ccccc1NC(=O)C1C2C=CC3(CN(Cc4cccnc4)C(=O)C13)O2 (stereo not given)	13.1
CCOC(=O)c1ccccc1NC(=O)COC(=O)C1=COCCO1	4.1
O=C1OCCC1Sc1nnc(-c2ccc3c(c2)OCO3)n1-c1ccccc1 (stereo not given)	3.8
COC(=O)c1ccc(S(=O)(=O)NCCSc2nnc3c4ccccc4n(C)c3n2)cc1	-1.7
CCOC(=O)c1c(C)n(CC(O)c2ccccc2)c2ccc(O)cc12 (stereo not given)	6.7
COC(=O)c1ccc2c(=O)n(CCN3CCOCC3)c(SCC(=O)NC3CCCCC3)nc2c1	-8.4
CN(C)C(=O)N1CCCC(C(=O)NCc2ccccc2)C1 (stereo not given)	-2.2
CN(C)S(=O)(=O)c1ccc(C(=O)N2CCC(c3nc4ccccc4o3)CC2)cc1	-5.9
O=S(=O)(C/C(=C/CO)S(=O)(=O)c1ccccc1)c1ccccc1	95.5*
O=C(Nc1nccs1)c1ccc(NC(=O)c2ccco2)cc1	-55.9
O=c1[nH]c(N2CCOCC2)nc2ncn(Cc3ccccc3)c12	17.2
CC1CN(c2ncnc3c2cnn3-c2ccc(Cl)cc2)CC(C)O1 (stereo not given)	-74.7
N#C/C(C(=O)c1ccccc1)=C1/CCCCCN1	-60.7
SMILES	SF-1 inh
CN(C1CCS(=O)(=O)C1)S(=O)(=O)c1ccc(C2CCCCC2)cc1 (stereo not given)	6.4
CCSc1nnc(NC(=O)c2cc3c(s2)CCCC3)s1	-51.6
CCn1nccc1C(=O)Nc1ccc(Cl)cc1Cl	-66.7
Cc1ccc2occ(C(c3nnnn3Cc3ccccc3)N3CCOCC3)c(=O)c2c1 (stereo not given)	-4.6
CCN1C(=O)c2ccccc2S(=O)c2ccc(C(=O)NCCCN3CCCC3=O)cc21 (stereo not given)	-33.2
COc1ccc2nc(N3CCCCC3)c(C#N)cc2c1	-50.0
CC(CC#CCN1CCOCC1)OCCC#N (stereo not given)	-17.0
Nc1ccc(-c2ccc(N)cc2C(F)(F)F)c(C(F)(F)F)c1	11.5
CC1=CC(C)=Nc2ccc(C)cc2N1	-76.4
Cn1c(=O)c2c(nc(CN3CCN(C(=O)c4ccco4)CC3)n2Cc2ccc(F)cc2)n(C)c1=O	-12.2
c1ccc(-c2nnc(-c3ccccn3)nn2)nc1	-47.4
O=c1cc(N2CCN(c3cccc(Cl)c3)CC2)[nH]c(=O)n1C1CCCCC1	80.4*
Cc1cc(/C=c2/sc3nc4ccccc4n3c2=O)c(C)n1-c1ccccn1	85.1*
COc1cccc(Cn2c(NCc3ccco3)nc3c2c(=O)n(C)c(=O)n3C)c1	62.6*
CCCc1ccc(-c2ccc(F)c(N)c2)nc1	60.1*
Cn1c(=O)c2c(nc(N3CCCCCC3)n2Cc2cccc3ccccc23)n(C)c1=O	2.9
CCN(CC)C(=O)CSc1ncnc2c(-c3cccs3)nsc12	-68.4
O=C(COc1ccc(Cl)cc1)NC1CCSC1=O (stereo not given)	-3.1
c1ccc(-c2noc(-c3cccc4ccccc34)n2)cc1	-65.1
CCCCCCC1C(C#N)=C(N)OC2=C1C(=O)CC(C)(C)C2 (stereo not given)	-6.6
O=C(NC1CCCc2ccccc21)C1CCN(c2nnc(-n3cccc3)s2)CC1 (stereo not given)	-23.7
Cc1ccccc1-n1c(=O)cc(N2CCCCCC2)[nH]c1=O	-6.6
O=c1cc(N2CCN(c3ccccc3)CC2)[nH]c(=O)n1C1CCCCC1	51.6*
CC(C)(C)c1ccc(-c2noc(CCC(N)=O)n2)cc1	87.4*
O=C(NC(NCc1ccccn1)(C(F)(F)F)C(F)(F)F)c1ccco1	-1.2
SMILES	SF-1 inh
CCOC(=O)N1CCN(S(=O)(=O)c2ccc3c(c2)CCN3C(=O)CC)CC1	19.5
O=C(Nc1nccs1)c1ccc(CSc2nnnn2-c2ccccc2)cc1	-40.7
CSc1nc(C)c2c(c1C#N)CCCC2	0.2
Cc1ccc(Cl)cc1NC(=O)CSc1nnc(C)n1-c1ccccc1	15.5
CC(=O)Nc1ccc(S(=O)(=O)Nc2cccc(N(C)S(C)(=O)=O)c2)cc1	-1.7
CN(C)c1ccc2c(c1)OC(N)=C(C#N)C2c1cccc(F)c1 (stereo not given)	56.0*
Cc1nc2c(cc(Oc3ccc(S(=O)(=O)N4CCOCC4)cn3)c3ccsc32)s1	-53.4
COc1ccc(-c2noc(CCCC(=O)O)n2)cc1	56.6*
COC(=O)c1cc2sc(Cl)cc2n1CC(=O)N1CCCc2ccccc21	2.3
CC(C)(CC(=O)O)Cc1nc(-c2ccc(Cl)cc2)no1	-62.8
Cc1ccc(S(=O)(=O)NCC(=O)OCN2C(=O)c3ccccc3C2=O)cc1	1.3
Cc1ccc2cc(CN(C(=O)c3ccncc3)C(C)C)c(=O)[nH]c2c1	-8.4
